From the supplement of paper PMC13172266
Where a name gives a salt, the structure may show the parent alone.

How the values were obtained:
Assay in all cases: cell proliferation relative to vehicle (% of vehicle); higher = less growth inhibition
Conditions in all cases: 72 h
[1] = test system: U2932 TK216-resistant clone 2
In short: (§1)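 Parental U2932 cells (ABC-DLBCL) and two clones made resistant to an ETS-targeting agent by almost a year of repeated exposure were treated for 72 h with 348 targeted inhibitors at 500 nM or 50 nM. MTT was then applied for 4 h, the reaction was stopped with 25% SDS, and absorbance was measured on a Cytation 3. Values express proliferation as percent of proliferating cells compared with DMSO vehicle.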

[2] = test system: U2932 TK216-resistant clone 3
In short: as §1

[3] = test system: U2932 parental
In short: as §1

| SMILES | cell proliferation ([1]; 50 nM) | cell proliferation ([1]; 500 nM) | cell proliferation ([2]; 50 nM) | cell proliferation ([2]; 500 nM) | cell proliferation ([3]; 50 nM) | cell proliferation ([3]; 500 nM) |
| --- | --- | --- | --- | --- | --- | --- |
| CN[C@@H](C)C(=O)N[C@H]1CN(C(=O)CC(C)C)CC[C@H]2CC[C@@H](C(=O)NC(c3ccccc3)c3ccccc3)N2C1=O | 106 | 111 | 94.6 | 105 | 94 | 103 |
| Cn1cnc([N+](=O)[O-])c1Sc1ncnc2[nH]cnc12 [Azathioprine] | 100 | 98.4 | 103 | 103 | 97.5 | 103 |
| CCOc1cc(C(=O)N2CCC(N3CCN(C)CC3)CC2)ccc1Nc1ncc2c(n1)N(C1CCCC1)c1ccccc1C(=O)N2C | 95 | 74.3 | 95.4 | 65.4 | 94.8 | 75.5 |
| COc1cc(F)c(F)c(Nc2ccc(I)cc2F)c1NS(=O)(=O)C1(C[C@H](O)CO)CC1 [Refametinib (RDEA119, Bay 86-9766)] | 104 | 92.6 | 105 | 97.1 | 92.8 | 96.2 |
| CCOc1ccc(Cc2cc([C@@H]3O[C@H](CO)[C@@H](O)[C@H](O)[C@H]3O)ccc2Cl)cc1 [Dapagliflozin] | 103 | 103 | 101 | 107 | 103 | 96.2 |
| CCCC(CCC)C(=O)O [Valproic acid sodium salt (Sodium valproate)] | 98.2 | 101 | 103 | 94.2 | 106 | 97.6 |
| CC(C)c1cc(-c2n[nH]c(=O)n2-c2ccc3c(ccn3C)c2)c(O)cc1O [Ganetespib (STA-9090)] | 6.02 | 4.07 | 23.7 | 19.8 | 4.55 | 5.59 |
| O=c1sn(-c2cccc3ccccc23)c(=O)n1Cc1ccccc1 [Tideglusib] | 94 | 106 | 103 | 101 | 89.3 | 93.1 |
| CCOC(=O)c1[nH]c2cc(Cl)ccc2c1C(C(=O)NC(C)(C)C)N(C=O)Cc1ccc(Cl)cc1 (centres undefined) | 106 | 92.2 | 103 | 95.6 | 97.7 | 93.4 |
| CO[C@@H](C)Cn1c(=O)n(C)c2cnc3ccc(-c4cncc(C(C)(C)O)c4)cc3c21 | 79.1 | 23.8 | 79.2 | 30.9 | 80.4 | 33.6 |
| C[C@@H](Oc1cc(-c2cnn(C3CCNCC3)c2)cnc1N)c1c(Cl)ccc(F)c1Cl | 97.6 | 74.4 | 86.4 | 61.9 | 89.9 | 56.5 |
| Nc1ccc(C(=O)Nc2cccc(-c3nc(N4CCOCC4)c4oc5ncccc5c4n3)c2)cn1 | 98.7 | 104 | 102 | 104 | 102 | 103 |
| Cn1cc(-c2ccc3nnc(C(F)(F)c4ccc5ncccc5c4)n3n2)cn1 | 102 | 103 | 106 | 113 | 99.8 | 99.2 |
| CCC(C)(C)C(=O)O[C@H]1C[C@@H](C)C=C2C=C[C@H](C)[C@H](CC[C@@H]3C[C@@H](O)CC(=O)O3)[C@H]21 [Simvastatin] | 91.4 | 88.7 | 98.4 | 89.1 | 90.5 | 87.4 |
| Cc1cc(Nc2cc(N3CCN(C)CC3)nc(/C=C/c3ccccc3)n2)n[nH]1 | 82 | 66.1 | 97.6 | 48.9 | 93 | 46 |
| Cc1c(NC(=O)OC[C@@H]2COCCN2)cn2ncnc(Nc3ccc4c(cnn4Cc4cccc(F)c4)c3)c12 | 100 | 80.4 | 98.1 | 71.9 | 97.2 | 81.6 |
| COC1=CC(c2cc3ccccc3[nH]2)=N/C1=C\c1[nH]c(C)cc1C [Obatoclax Mesylate (GX15-070)] | 94.8 | 1.6 | 102 | 8.59 | 75.2 | 2.95 |
| CC(C)(C)c1cc(NC(=O)Nc2ccc(-c3cn4c(n3)sc3cc(OCCN5CCOCC5)ccc34)cc2)no1 [Quizartinib (AC220)] | 95.7 | 97.3 | 95 | 90.2 | 101 | 102 |
| COc1cc(Nc2ncc(F)c(Nc3ccc4c(n3)NC(=O)C(C)(C)O4)n2)cc(OC)c1OC | 108 | 97.1 | 103 | 103 | 87.9 | 82.1 |
| O=C1c2c(O)ccc(O)c2C(=O)c2c(NCCNCCO)ccc(NCCNCCO)c21 [Mitoxantrone HCl] | 9.19 | 5.75 | 14.8 | 10.6 | 16.4 | 7.06 |
| CO[C@@H](C(=O)N1Cc2[nH]nc(NC(=O)c3ccc(N4CCN(C)CC4)cc3)c2C1)c1ccccc1 | 97.2 | 84 | 77.8 | 71.7 | 71.8 | 69.5 |
| COc1cc(Nc2ncc(F)c(Nc3ccc4c(n3)NC(=O)C(C)(C)O4)n2)cc(OC)c1OC [R406 (free base)] | 98 | 87.2 | 103 | 98.3 | 94.8 | 92.8 |
| C[C@@H](N)[C@H]1CC[C@H](C(=O)Nc2ccncc2)CC1 | 98.8 | 102 | 100 | 103 | 94.8 | 97.7 |
| Cn1cc(-c2ccc3c(c2)CCN3C(=O)Cc2cccc(C(F)(F)F)c2)c2c(N)ncnc21 | 105 | 102 | 108 | 121 | 101 | 105 |
